Experimental findings from PubChem BioAssay (Tox21) are described below.

Structures are written as SMILES. Results filed as inconclusive are left out. Unmarked numbers belong to inactive results. The source made the active and inactive calls. The call rests on the fitted dose curve; in most records, active means well fitted cell-killing curve with a large enough effect in the repeat runs; inconclusive means weak or mixed curves, or effect the other way; inactive means flat fitted curve, though single readings scatter.
On the % scale 0 is the no-effect control and ±100 the full control effect.

This assay in a line: qHTS assay to identify small molecule agonists of the TGF-beta/Smad signaling pathway - cell viability counter screen (AID 1346829). Further: top concentration of the series differs between compounds; nearly all actives have a fitted effect of over 45% in size. The settings on record: SBE-bla HEK293T viability, CellTiter-Glo luminescence, 5 h; series mostly up to 76.8 µM. An excerpt: National Center for Advancing Translational Sciences [NCATS]
NIH Chemical Genomics Center [NCGC]
U.S. Environmental Protection Agency [EPA]
National Institutes of Environmental Health Sciences [NIEHS]
National Toxicology Program [NTP]
U.S. Food and Drug Administration [FDA]
Transforming growth factor beta (TGF-beta) superfamily consists of a large number of structurally related dimeric proteins that act as hormones or local mediators in regulating a wide range of biological functions. This superfamily includes TGF-betas themselves, the bone morphogenetic proteins (BMPs) and the activins. These ligands induce oligomerization of serine/threonine receptor kinases and phosphorylate the cytoplasmic signaling molecules of Smad protein family. CellSensor SBE-bla HEK 293T cell line (Life Technologies, Carlsbad, CA), responsive to TGF-beta was used to screen Tox21 10K compound library for identification of agonists/antagonists of the Smad signaling pathway. This cell line contains a beta-lactamase reporter gene under control of the Smad binding element (SBE) stably integrated into HEK 293T cells. Also cytotoxicity of the compounds was tested in parallel by measuring the cell viability using CellTiter-Glo assay system in the same wells.
Tox21 Assay Protocol Summary:
SBE-bla HEK 293T cells were dispensed at 4,000/well in 6 uL of assay medium into black wall/clear-bottom 1536-well plates using a Multidrop Combi (ThermoFisher Scientific, Waltham, MA) dispenser. After the assay plates were incubated at 37 C and 5% CO2 for an overnight, 23 nL of compounds dissolved in DMSO, positive controls or DMSO only was transferred to the assay plate by a Pintool station (Kalypsys, San Diego, CA). The assay plates were incubated at 37 C and 5% CO2 for 5 hr. One uL of LiveBLAzer B/G FRET substrate (Life Technologies) was added using a Flying Reagent Dispenser (FRD, Aurora Discovery, San Diego, CA) and the plates were incubated at room temperature for 2 hr. Fluorescence intensity (405 nm excitation, 460 nm and 530 nm emissions) was measured using an Envision plate reader (PerkinElmer, Shelton, CT). For cytotoxicity read, 4 uL of CellTiter-Glo reagent (Promega Corporation, Madison, WI) was added to each well of the assay plates using FRD. After 30min incubation at room temperature, the luminescence intensity was measured using ViewLux plate reader (PerkinElmer).
(In general: qHTS replaces the single test concentration by a dilution series.)
For `CC[N+](C)(C)c1cccc(O)c1`, the result was inactive.
On the same count and under the same terms, the result for `Cn1c(N)c(N=O)c(=O)n(C)c1=O` reads “inactive”; that for `CCOC(=O)CC(C)=O`, “inactive”; that for `CC/C=C\CC/C=C/C(OCC)OCC`, “inactive”.
On to `C=CCOCC(CC)(CO)COCC=C`, for which the outcome was inactive.
As for `CCCCCSCCCCC`, the result was inactive.
Same read-out and setting: the result for `O=C(O)COc1nn(Cc2ccccc2)c2ccccc12` reads “inactive”; that for `COc1c(N2C[C@@H]3CCCN[C@@H]3C2)c(F)cc2c(=O)c(C(=O)O)cn(C3CC3)c12`, “inactive”.
Still for that read-out and setting: next, `CCCCCCCCCCCCN(CCCCCCCCCCCC)CCCCCCCCCCCC`: “inactive”.
In the case of `NS(=O)(=O)c1cc(C(=O)O)cc(N2CCCC2)c1Oc1ccccc1`, the outcome was inactive.
Regarding `O=C(CCCN1CCC(O)(c2cccc(C(F)(F)F)c2)CC1)c1ccc(F)cc1`, the outcome was inactive.
As to `Nc1c[n+](N2CCOCC2)no1`, the outcome was inactive.
Same read-out and setting: the result for `CCO[Si](CCC1CCC2OC2C1)(OCC)OCC` (stereo not given) reads “inactive”.
In the case of `NS(=O)(=O)c1cc(C(=O)NN2C[C@H]3[C@H]4CCC(C4)[C@H]3C2)ccc1Cl`, the compound was classed as inactive.
`COC(=O)C1=C(C)NC(C)=C(C(=O)OC)C1c1ccccc1[N+](=O)[O-]`: the call was inactive.
On to `CC(C)(C)c1nnc(NS(=O)(=O)c2ccccc2)s1`, for which the outcome was inactive.
Same read-out and setting: next, `CCOc1ccc(C(=O)OCCN(CC)CC)cc1`: “inactive”; `CC(C)OC(=O)c1ccccc1`: “inactive”.
On the same count and under the same terms, the result for `CCCCNC(=O)NCCCC` reads “inactive”.
The same measure, in the same setting: next, `O=Cc1cccc([N+](=O)[O-])c1`: “inactive”.
`NC(=O)c1ccc(N)cc1`: the call was inactive.
On to `CCCCCCCCCCCCCC=O`, for which the activity change, negative = cytotoxicity was 12.8% [at 6.97 µM].
Take `CO/N=C(/C(=O)N[C@@H]1C(=O)N2C(C(=O)OCOC(=O)C(C)(C)C)=C(C)CS[C@H]12)c1csc(N)n1`: the result was inactive.
The same measure, in the same setting: the result for `OC(CCN1CCCCC1)(c1ccccc1)C1CC2C=CC1C2` (stereo not given) reads “inactive”; that for `C[C@@H]1CCN(C(=O)[C@H](CCCN=C(N)N)NS(=O)(=O)c2cccc3c2NC[C@H](C)C3)[C@@H](C(=O)O)C1`, “inactive”.
Regarding `COCCCOCCCOC`, the call was inactive.
Still for that read-out and setting: the result for `c1ccc([C@H]2CN3CCSC3=N2)cc1` reads “inactive”; that for `CC(C)(O)C(=O)c1ccccc1`, “inactive”; that for `COc1ccc2c(c1)CCCC2=O`, “inactive”.
Still for that read-out and setting: next, `NC(=O)Nc1ccccc1`: “inactive”; `CC(C(=O)O)c1ccc(CC2CCCC2=O)cc1` (stereo not given): “inactive”.
On the same count and under the same terms, next, `FC1(F)C(F)(F)C(F)(F)C2(F)C(F)(F)C(F)(F)C(F)(F)C(F)(F)C2(F)C1(F)F` (stereo not given): “inactive”; `O=C1CC2CC1C1CCCC21` (stereo not given): “inactive”; `C[C@H](NC(CCc1ccccc1)C(=O)O)C(=O)N1CCC[C@H]1C(=O)O` (stereo not given in full): “inactive”.
As for `CCc1cccc2c(CCO)c[nH]c12`, the call was inactive.
Regarding `Cc1ccc(=O)n(-c2ccccc2)c1`, the compound was classed as inactive.
`N[C@@H](C(=O)N[C@@H]1C(=O)N2C(C(=O)O)=C(Cl)CS[C@H]12)c1ccccc1`: the activity change, negative = cytotoxicity was -0.75% [at 6.97 µM].
For `COc1ccc(CCN(C)CCCC(C#N)(c2cc(OC)c(OC)c(OC)c2)C(C)C)cc1OC` (stereo not given), the compound was classed as inactive.
`CC(=O)Nc1ccc(S(N)(=O)=O)cc1`: the outcome was inactive.
With `CC(C)NCC(O)c1ccc(NS(C)(=O)=O)cc1` (stereo not given), the outcome was inactive.
